# From PubChem BioAssay
# Sampled rows, rich in hits. Any-hit rate of the full collection: about 5.7%.
# hcDAF12 agonist: activates DAF-12 receptor from parasite H. contortus | HEK293 hcDAF-12 lit1-tk-luc reporter, luminescence; 0% DMSO, 100% Δ7-dafachronic acid | activation, % at 6.8 µM | 370,000 compounds, 1.4% hits | AID 652067;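 active = activation above the mean of all tested compounds plus 3 SD, cut at about 5.5% in these data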
# DAX1 inh-1: blocks DAX1 repression of SF-1 activated StAR promoter. HEK293T StAR-luciferase reporter, SF-1/DAX-1 repression relief. inhibition, % at 6.8 µM. 370,000 compounds, 1.1% hits. AID 652010;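 active = inhibition above the mean over all tested compounds plus 3 SD, cut at about 3.6% in these data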;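 also: higher inhibition means more luminescence from relief of DAX-1 repression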
# AHR act: human AHR activation | AID 2796 | 320,000 compounds, 2.5% hits | AHR-responsive luciferase reporter cells, luminescence | activation, % at 5 µM; in the data active = activation above about 47%
# hgDAF-12 ag: hgDAF-12 agonism, primary luciferase screen. HEK293 GAL4-hgDAF12 UAS-luciferase reporter, agonist luminescence; normalized to butyrate control. activation, % at 6.8 µM. 370,000 compounds, 1.8% hits;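 active = activation above a cutoff set at the mean of all screened compounds plus 3 SD, cut at about 10% in these data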
# DAX1 inh-2: NR0B1 (DAX1) inhibition; P51843; HEK293 Gal4-DAX1 luciferase reporter, luminescence; inhibition, % at 6.75 µM; 340,000 compounds, 0.99% hits;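 active = inhibition above the mean over all tested compounds plus 3 SD, cut at about 4.2% in these data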;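 also: inhibition shows as a rise in luminescence from relieved DAX1 repression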
# Target sequence (P51843 207-470 limits assumed): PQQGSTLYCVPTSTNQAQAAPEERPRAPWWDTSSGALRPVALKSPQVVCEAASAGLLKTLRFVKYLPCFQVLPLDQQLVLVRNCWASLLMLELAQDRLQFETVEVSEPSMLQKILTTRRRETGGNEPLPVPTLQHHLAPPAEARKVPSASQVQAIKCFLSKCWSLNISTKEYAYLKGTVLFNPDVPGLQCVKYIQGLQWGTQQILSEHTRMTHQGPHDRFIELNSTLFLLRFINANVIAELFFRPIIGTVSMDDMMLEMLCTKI
# ssDAF-12 act: S. stercoralis DAF-12 activation, primary screen; AID 652126; HEK293 ssDAF-12/GRIP1 lit1-tk-luc reporter, luminescence; % of 3 µM dafachronic acid response; 370,000 compounds, 1% hits; activation, % at 6.8 µM;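 active = activation above the mean over all tested compounds plus 3 SD, cut at about 0.9% in these data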
# LXR ag: LXR-beta agonism as hcDAF-12 counter-screen; activation, % at 6.8 µM; 3,400 tested, under 10 active; shares compounds with hcDAF12 agonist; HEK293 Gal4-LXR tk-luc reporter, luminescence, 24 h; normalized: DMSO 0%, positive control 100%; AID 743027;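 active = mean percent activation of the reporter above a cutoff set as the average over tested compounds plus their standard deviation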
# hcDAF12 ag: hcDAF-12 agonism, confirmation assay | HEK293 hcDAF-12 lit1-tk-luc reporter, luminescence; % of Δ7-dafachronic acid response | AID 743032 | activation, % at 6.8 µM | 3,400 compounds, 61% hits | shares compounds with hcDAF12 agonist;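 active = mean activation across triplicate tests above the threshold derived from the earlier primary screen, cut at about 5.5% in these data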
# hgDAF12 conf: hgDAF-12 agonism, confirmation assay. 3,300 compounds, 80% hits. AID 743050. activation, % at 6.8 µM. shares compounds with hgDAF-12 ag. HEK293 GAL4-hgDAF12 luciferase reporter, agonist mode; percent of butyrate response;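 active = mean activation over triplicate wells above the hit cutoff derived from the earlier primary screen, cut at about 11% in these data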
# LXR ag 2: counter-screen for DAF-12 agonists: agonists of human LXR-beta; shares compounds with hgDAF-12 ag; HEK293 Gal4-LXR luciferase reporter, 24 h; activation, % at 6.8 µM; 3,300 tested, under 10 active; AID 743051;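 active = mean activation of the triplicate above a set limit carried over from the primary screen, none filed active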
# A number is an active result; i = inactive; nt = not tested or not shown; ! = repeats disagree.
SMILES,hcDAF12 agonist,DAX1 inh-1,AHR act,hgDAF-12 ag,DAX1 inh-2,ssDAF-12 act,LXR ag,hcDAF12 ag,hgDAF12 conf,LXR ag 2
CCOc1ccc(-c2cc(C(=O)NN)[nH]n2)cc1,6.8,i,i,15.7,i,i,i,i,i,i
Cc1ccc2nc3sc(C(=O)NCc4ccco4)c(N)c3cc2c1,8.1,4.3,i,13,i,i,i,i,20,i
O=C(Nc1nc2ccccc2[nH]1)c1ccccc1,13,i,i,14,i,1.4,i,14,14,i
COc1ccc2cc(C(=O)N3CCc4ccccc43)[nH]c2c1,14,i,82,19,i,1.6,i,13,24,i
CCCC(=O)N1CCCC1(C)C(=O)Nc1cccc(OC(C)C)c1 (stereo not given),i,i,nt,i,nt,i,nt,nt,nt,nt
CCOc1ccc(/C=N/Nc2cc(=O)n(C)c(=O)n2C)cc1,i,i,i,i,i,i,nt,nt,nt,nt
C/C(=N\NC(=O)c1ccncc1)c1cccc(NC(=O)c2ccc(C(C)(C)C)cc2)c1,i,i,i,i,i,i,nt,nt,nt,nt
O=C(CCC(=O)N1CCOc2ccccc21)NCc1cccnc1,i,i,i,i,i,i,nt,nt,nt,nt
O=[N+]([O-])c1ccc2c(c1)N([O-])C1(CCCCC1)[N+]2=O,i,i,nt,i,nt,i,nt,nt,nt,nt
O/N=C/c1ccc(OCc2ccccc2F)c(Cl)c1,6.7,i,i,19,i,i,i,i,17,i
Cc1ccc(C(=O)Nc2ccc3ccccc3n2)cc1,8.2,i,i,15,i,2.7,i,8.4,21,i
COc1ccc2nc(SCC(=O)NCc3ccc(F)cc3)[nH]c2c1,i,i,i,i,i,i,nt,nt,nt,nt
CC1=CC(C)=Nc2ccc(C)cc2N1,5.6,4.1,i,16,i,i,i,i,12!,i
O=C(/C=C/c1cccs1)Nc1cccc(NC(=O)/C=C/c2cccs2)n1,i,i,i,i,i,i,nt,nt,nt,nt
CCOc1ccccc1OCCC(=O)Nc1ccc2c(c1)OCO2,i,i,i,i,i,i,nt,nt,nt,nt
Fc1ccccc1OCCSc1nnnn1-c1ccccc1,8.1,i,i,13,i,i,i,7.7,18,i
CCN(CCn1cccn1)C(=O)c1cc(COc2cc(C)ccc2C)on1,7.5,i,nt,14,i,1.7,i,i,12,i
COc1ccc2[nH]c3nc(SC(C)C)nnc3c2c1,14,3.9,i,21,i,1.5,i,9.1,i,i
COC(=O)[C@]12C[C@H](CC(=O)N3CCCCC3)C(=O)N(Cc3ccccc3)C1=C[C@H](C(C)(C)C)O[C@@H]2C,i,i,nt,i,nt,i,nt,nt,nt,nt
O=C(Nc1oc2ccccc2c(=O)c1-c1ccc(Cl)cc1)c1ccco1,i,i,i,i,i,i,nt,nt,nt,nt
CC1CCCCC12NC(=O)N(CC(=O)NCc1cccs1)C2=O (stereo not given),i,i,nt,i,i,i,nt,nt,nt,nt
COc1ccc2nc(SCC(C)=O)c(C#N)cc2c1,12,3.9,i,19,5.9,2.5,i,11,25,i
O=C(c1cc(S(=O)(=O)NCc2ccco2)ccc1Br)N1CCOCC1,i,i,i,i,i,i,nt,nt,nt,nt
CCOc1ccc(N2CC(C(=O)Nc3nnc(CC)s3)CC2=O)cc1 (stereo not given),i,i,i,i,i,i,nt,nt,nt,nt
COc1ccc(N2CCN(C(=O)C3CCN(C(=O)c4cccc(Cl)c4)CC3)CC2)cc1,i,i,i,i,i,i,nt,nt,nt,nt
CCOC(=O)C1=CCC(c2ccccc2)N(S(C)(=O)=O)C1 (stereo not given),i,i,nt,i,nt,i,nt,nt,nt,nt
CCOC(=O)c1sc(NC(=O)CSc2nnc(C(C)C)n2C)nc1C,i,i,i,i,i,i,nt,nt,nt,nt
